# Experimental data published in the supplement of paper PMC9694430.
# Where a name gives a salt, the structure may show the parent alone.
# Legend:
# Test in all cases: thermal shift delta Tm vs DMSO control; higher = stronger stabilization (binding)
# Details in all cases: 12.5 µM; protein concentration 2 µM
# LOC_OS01G01410-cb001 = tested on: LOC_OS01G01410-cb001
# In short: (§1)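 Rice kinase domain constructs were expressed in E. coli, purified, and tested by differential scanning fluorimetry with compound added in DMSO. Each well of a 96-well plate held 19.5 μl of 2 μM kinase in 100 mM potassium phosphate pH 7.5, 150 mM NaCl, 10% glycerol and 5 × SYPRO Orange, and fluorescence was read from 25°C to 95°C at 0.05°C/s. The melting temperature shift is the mean of triplicates, taken against protein with DMSO alone after Boltzmann fitting.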
# LOC_OS01G02750-cb003 = tested on: LOC_OS01G02750-cb003
# In short: as §1
# LOC_OS01G10900-cb004 = tested on: LOC_OS01G10900-cb004
# In short: as §1
# LOC_OS01G13800-cb001 = tested on: LOC_OS01G13800-cb001
# In short: as §1
# LOC_OS01G14860-cb001 = tested on: LOC_OS01G14860-cb001
# In short: as §1
# LOC_OS01G21960-cb002 = tested on: LOC_OS01G21960-cb002
# In short: as §1
# LOC_OS01G39600-cb002 = tested on: LOC_OS01G39600-cb002
# In short: as §1
# LOC_OS01G48390-cb002 = tested on: LOC_OS01G48390-cb002
# In short: as §1
# LOC_OS01G51400-cb002 = tested on: LOC_OS01G51400-cb002
# In short: as §1
# LOC_OS01G52050-cb004 = tested on: T1, LOC_OS01G52050-cb004
# T1 sequence (whole entry): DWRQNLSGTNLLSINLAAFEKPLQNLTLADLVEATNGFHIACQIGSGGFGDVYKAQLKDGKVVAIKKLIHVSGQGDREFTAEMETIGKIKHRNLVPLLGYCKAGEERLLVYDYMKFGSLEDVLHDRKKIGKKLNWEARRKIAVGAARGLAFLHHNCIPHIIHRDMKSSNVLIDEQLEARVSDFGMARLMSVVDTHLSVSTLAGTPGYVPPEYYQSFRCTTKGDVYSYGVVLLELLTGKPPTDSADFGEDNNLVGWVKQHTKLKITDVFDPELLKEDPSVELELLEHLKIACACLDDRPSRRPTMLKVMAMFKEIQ
# In short: as §1
# LOC_OS01G57100-cb003 = tested on: LOC_OS01G57100-cb003
# In short: as §1
# LOC_OS01G60330-cb001 = tested on: LOC_OS01G60330-cb001
# In short: as §1
# LOC_OS01G60700-cb002 = tested on: LOC_OS01G60700-cb002
# In short: as §1
# LOC_OS01G63280-cb003 = tested on: LOC_OS01G63280-cb003
# In short: as §1
# LOC_OS01G67340-cb003 = tested on: LOC_OS01G67340-cb003
# In short: as §1
# LOC_OS01G70970-cb002 = tested on: LOC_OS01G70970-cb002
# In short: as §1
# LOC_OS02G07810-cb001 = tested on: LOC_OS02G07810-cb001
# In short: as §1
# LOC_OS02G08530-cb003 = tested on: LOC_OS02G08530-cb003
# In short: as §1
# LOC_OS02G14120-cb001 = tested on: LOC_OS02G14120-cb001
# In short: as §1
# LOC_OS02G17970-cb001 = tested on: LOC_OS02G17970-cb001
# In short: as §1
SMILES,thermal shift delta Tm (LOC_OS01G01410-cb001),thermal shift delta Tm (LOC_OS01G02750-cb003),thermal shift delta Tm (LOC_OS01G10900-cb004),thermal shift delta Tm (LOC_OS01G13800-cb001),thermal shift delta Tm (LOC_OS01G14860-cb001),thermal shift delta Tm (LOC_OS01G21960-cb002),thermal shift delta Tm (LOC_OS01G39600-cb002),thermal shift delta Tm (LOC_OS01G48390-cb002),thermal shift delta Tm (LOC_OS01G51400-cb002),thermal shift delta Tm (LOC_OS01G52050-cb004),thermal shift delta Tm (LOC_OS01G57100-cb003),thermal shift delta Tm (LOC_OS01G60330-cb001),thermal shift delta Tm (LOC_OS01G60700-cb002),thermal shift delta Tm (LOC_OS01G63280-cb003),thermal shift delta Tm (LOC_OS01G67340-cb003),thermal shift delta Tm (LOC_OS01G70970-cb002),thermal shift delta Tm (LOC_OS02G07810-cb001),thermal shift delta Tm (LOC_OS02G08530-cb003),thermal shift delta Tm (LOC_OS02G14120-cb001),thermal shift delta Tm (LOC_OS02G17970-cb001)
COc1cc2c(cc1OC)[C@@H]1C(=O)c3ccc4c(c3O[C@@H]1CO2)C=CC(C)(C)O4 [Deguelin],0.07 °C,0.45 °C,0.52 °C,0.41 °C,0.23 °C,0.41 °C,-0.1 °C,0.4 °C,-0.11 °C,0.13 °C,1.25 °C,1.41 °C,0.73 °C,0.43 °C,0.31 °C,0.2 °C,0.57 °C,0.83 °C,0.97 °C,1.35 °C
Cc1cc(O)c(-c2ccc([C@@H](C)CN)cc2)c2c1[nH]c(=O)c1sccc12 [OTS514 hydrochloride],0.18 °C,0.75 °C,1.18 °C,0.58 °C,5.36 °C,1.5 °C,0.36 °C,1.38 °C,-0.1 °C,1.82 °C,-0.04 °C,2.08 °C,1.5 °C,0.46 °C,0.86 °C,0.57 °C,0.41 °C,1.3 °C,4.21 °C,1.52 °C
"O=c1cc(-c2ccccc2)oc2c(O)c(O)ccc12 [7,8-Dihydroxyflavone]",2.01 °C,2.3 °C,0.12 °C,2.97 °C,3.88 °C,3.56 °C,0.49 °C,1.55 °C,0.69 °C,1.44 °C,5.23 °C,-0.01 °C,3.2 °C,1.34 °C,0.96 °C,-0.06 °C,2.73 °C,1.59 °C,0.71 °C,3.29 °C
Nc1[nH]nc2nnc(-c3c(-c4ccccc4)nn4ccccc34)cc12,0.52 °C,0.34 °C,0.36 °C,0.24 °C,1.87 °C,0.45 °C,-0.05 °C,0.56 °C,0.19 °C,0.56 °C,1.13 °C,1.24 °C,0.92 °C,0.4 °C,0.72 °C,0.68 °C,-0.25 °C,2.11 °C,0.36 °C,0.87 °C
CC1=C(C(=O)Nc2cc3cn[nH]c3cc2F)C(c2ccc(C(F)(F)F)cc2)CC(=O)N1 (stereo not given),0.57 °C,-0.19 °C,0.11 °C,0.54 °C,0.16 °C,0.33 °C,-0.15 °C,-0.18 °C,-0.23 °C,0 °C,1.21 °C,0.48 °C,0.2 °C,2.09 °C,-0.48 °C,0.04 °C,0.72 °C,0.55 °C,0.25 °C,0.19 °C
COc1ccc(Cl)cc1NC(=O)Nc1cc(C)nc2ccccc12,0.77 °C,3.02 °C,0.18 °C,0.68 °C,0.5 °C,1.37 °C,-1.53 °C,5.48 °C,1.15 °C,1.3 °C,1.28 °C,1.01 °C,0.92 °C,0.87 °C,0.83 °C,0.66 °C,1.12 °C,0.89 °C,0.14 °C,0.65 °C
CCOc1cc2ncc(C#N)c(Nc3ccc(F)c(Cl)c3)c2cc1NC(=O)/C=C/CN(C)C [Pelitinib (EKB-569)],0.85 °C,0.32 °C,1.14 °C,0.55 °C,4.99 °C,1.49 °C,4.78 °C,0.69 °C,0.03 °C,3.13 °C,2.45 °C,0.74 °C,0.94 °C,-0.05 °C,0.12 °C,0.22 °C,0.84 °C,0.59 °C,0.98 °C,0.01 °C
